Results on eight compounds are retold here after PubChem BioAssay (NCATS).

Records with an inconclusive call do not appear. Active and inactive are the calls of the source. Unless noted, calls follow the shape of the dose curve; as a rule, active = well fitted curve in the direction sought with a large enough effect; inconclusive = small, poorly fitted or top-dose-only effect, or another doubt; inactive = no such curve, though single readings can be large; an effect the other way counts as inactive or inconclusive.

A short description of assay [1]: Quantitative high throughput screen for delayed death inhibitors of the malarial parasite plastid, 48 hour incubation (AID 488752). Also: % is scaled to controls: 0 for no effect and ±100 for the full control effect; nearly all actives have a fitted effect of over 65% in size. In outline:
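One parasite generation (48 h, 37 C, 5% CO2) of luciferase-reporter P. falciparum in erythrocytes is run with test compound; decreased luminescence indicates inhibited growth.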

Assay [2] addresses Thioredoxin reductase 1, cytoplasmic (Rattus norvegicus) (UniProt O89049). Briefly: qHTS Assay for Substrates of Mammalian Selenoprotein Thioredoxin Reductase 1 (TrxR1) (AID 488772).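 Also: NADPH fluorescence in the first read after selenite addition and not the 8 min delta; series mostly up to about 57 µM; 0% is about no effect; a drop in NADPH fluorescence below the no-compound background marks a TrxR1 substrate.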 In outline:
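Quantitative HTS in Tris-HCl buffer at pH 7.5 with EDTA and Tween-20, using rat TrxR1, 400 uM NADPH and 400 uM selenite (final). A fall in initial NADPH fluorescence relative to background marked substrate behaviour.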
For orientation: In qHTS, concentration-response curves come from the screen itself.

Assay [3] deals with Flap endonuclease 1 (Homo sapiens) (UniProt P39748). Put plainly: qHTS Validation Assay for the Inhibitors of Human Flap endonuclease 1 (FEN1) (AID 488816). Also: % is scaled to controls: 0 for no effect and ±100 for the full control effect. In outline:
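Human FEN1 (10 nM) preincubated 15 min at room temperature with compounds, then flap DNA substrate added at 50 nM final. Fluorescence read at 0 and 15 min; concentration-response fitted with four-parameter Hill equation.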

Assay [4] concerns the target M-phase phosphoprotein 8 (Homo sapiens) (UniProt Q99549). Briefly: qHTS Validation Assay for Inhibitors for MPP8 Chromodomain Interactions with Methylated Histone Tails (AID 488949).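 Also: 50 nM MPP8 with 50 nM peptide preformed then compounds added for 30 min; AlphaScreen signal from MPP8 chromodomain bound to biotinylated H3K9me3 peptide; top concentration of the series differs between compounds; % is scaled to controls: 0 for no effect and ±100 for the full control effect; nearly all actives have a fitted effect of over 55% in size.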 In outline:
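50 nM MPP8 + 50 nM b-H3K9me3 peptide, PBS pH 7.4/0.01% Tween-20, 30 min RT; + cpd 30 min RT; + AlphaScreen donor/Ni-chelate acceptor beads 10 ug/mL final, 30 min dark; luminescence read.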

Assay [5] addresses Chromobox protein homolog 1 (Homo sapiens) (UniProt P83916). Put plainly: qHTS Validation Assay for Inhibitors of HP1-beta Chromodomain Interactions with Methylated Histone Tails (AID 488953).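 Also: loss of AlphaScreen luminescence from HP1-beta binding biotinylated H3K9me3 peptide; series mostly up to about 110 µM; % is scaled to controls: 0 for no effect and ±100 for the full control effect; nearly all actives have a fitted effect of over 50% in size.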 The method, boiled down: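 Measured as loss of AlphaScreen luminescence from streptavidin donor and nickel acceptor beads (10 ug/mL final) bridging HP1-beta and biotin-H3(1-18)K9me3, each 50 nM. Compounds met the preassembled complex for 30 min at RT.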

The target in assay [6] is Methanococcus maripaludis chaperonin (MmCpn) (UniProt Q6LX38). Put plainly: High-Throughput Screening for Modulators of Cytosolic Chaperonin Activity: MmCpn Primary Screen (AID 488978).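 Also: 50 nM MmCpn enzyme hydrolysing 30 µM ATP at 37 °C; 0% is about no effect.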 The method, boiled down: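 Steps: chaperonin 50 nM final; add compound, 5 min RT; start with ATP, 30 uM final; hold 10 min at 37C; add ADP Transcreener HTRF reagent, 5 min; read ex 320, em 590 and 665 nm.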
Chain of Methanococcus maripaludis chaperonin (MmCpn) (Q6LX38 1-543): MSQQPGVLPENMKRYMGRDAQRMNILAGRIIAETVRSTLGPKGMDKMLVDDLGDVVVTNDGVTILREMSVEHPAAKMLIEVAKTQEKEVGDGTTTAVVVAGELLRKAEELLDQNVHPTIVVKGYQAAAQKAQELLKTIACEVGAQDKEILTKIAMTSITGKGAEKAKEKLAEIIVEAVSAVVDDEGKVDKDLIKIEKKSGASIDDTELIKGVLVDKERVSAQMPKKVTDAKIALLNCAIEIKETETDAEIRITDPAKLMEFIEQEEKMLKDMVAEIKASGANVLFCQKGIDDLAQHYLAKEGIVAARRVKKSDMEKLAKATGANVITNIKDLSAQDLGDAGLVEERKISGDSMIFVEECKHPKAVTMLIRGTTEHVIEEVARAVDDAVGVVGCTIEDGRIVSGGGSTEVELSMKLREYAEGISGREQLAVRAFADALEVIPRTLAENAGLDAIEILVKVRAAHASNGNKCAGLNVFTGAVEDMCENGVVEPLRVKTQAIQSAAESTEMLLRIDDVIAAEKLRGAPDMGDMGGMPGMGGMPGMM

Assay [7] deals with Transient receptor potential cation channel subfamily V member 1 (Homo sapiens) (UniProt Q8NER1). Briefly: HTS Assay for Compounds that Act as Enhancers of the Vanilloid Receptor 1 (AID 488979). Also: 0% is about no effect. The method, boiled down: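 TRPV1 cells loaded with Fluo-8 calcium dye; compound added and Ca2+ signal (ex 480/em 520 nm) followed 3 min, then capsaicin at EC20 added and read 2 more min to detect enhancement.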
Chain of Transient receptor potential cation channel subfamily V member 1 (Homo sapiens) (Q8NER1 whole entry, looked up): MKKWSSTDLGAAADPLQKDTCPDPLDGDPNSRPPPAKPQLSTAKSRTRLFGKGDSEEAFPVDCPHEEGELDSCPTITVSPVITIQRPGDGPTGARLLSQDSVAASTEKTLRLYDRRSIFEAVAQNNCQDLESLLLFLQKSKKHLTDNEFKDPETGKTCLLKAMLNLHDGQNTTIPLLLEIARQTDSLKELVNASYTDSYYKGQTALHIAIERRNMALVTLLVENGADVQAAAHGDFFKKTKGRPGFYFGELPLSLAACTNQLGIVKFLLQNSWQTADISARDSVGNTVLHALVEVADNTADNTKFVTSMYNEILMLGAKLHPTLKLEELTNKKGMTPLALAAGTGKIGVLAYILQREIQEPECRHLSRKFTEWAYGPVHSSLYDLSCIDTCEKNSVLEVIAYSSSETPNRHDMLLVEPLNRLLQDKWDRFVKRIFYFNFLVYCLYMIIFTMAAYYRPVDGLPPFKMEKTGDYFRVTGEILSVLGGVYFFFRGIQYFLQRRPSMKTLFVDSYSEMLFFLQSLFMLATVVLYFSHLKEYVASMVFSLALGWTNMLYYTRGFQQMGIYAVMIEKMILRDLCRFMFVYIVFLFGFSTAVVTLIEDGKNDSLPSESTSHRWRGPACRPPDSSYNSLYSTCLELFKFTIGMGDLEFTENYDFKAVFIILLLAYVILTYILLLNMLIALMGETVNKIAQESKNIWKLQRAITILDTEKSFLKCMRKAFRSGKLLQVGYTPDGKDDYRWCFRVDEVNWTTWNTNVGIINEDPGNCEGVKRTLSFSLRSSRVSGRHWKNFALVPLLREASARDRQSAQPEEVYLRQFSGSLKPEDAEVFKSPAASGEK

Assay [8] addresses D(1A) dopamine receptor (Homo sapiens) (UniProt P21728). Briefly: HTS Assay for Allosteric Agonists of the Human D1 Dopamine Receptor: Primary Screen for Agonists (AID 488981). Also: 0% is about no effect. The method, boiled down:
(§1)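 Tetracycline-induced HEK293 Trex D1 cells with forced coupling to calcium, loaded with no-wash calcium dye; kinetic fluorescence read 180 s after compound addition for agonism, then a further 180 s after an EC20 dopamine challenge for potentiation.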

Assay [9] shares this target. Briefly: HTS Assay for Allosteric Agonists of the Human D1 Dopamine Receptor: Primary Screen for Potentiators (AID 488982). Also: 0% is about no effect. In outline:
as §1

The target is the same in assay [10]. Put plainly: HTS Assay for Allosteric Agonists of the Human D1 Dopamine Receptor: Primary Screen for Antagonists (AID 488983).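 Also: calcium flux response to an EC80 dopamine challenge measured with no-wash dye; % is scaled to controls: 0 for no effect and ±100 for the full control effect; nearly all actives have a fitted effect of over 65% in size.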 In outline: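 Screening of inducible HEK293 T-REx D1 cells: compound first, EC80 dopamine 180 s later, each phase read kinetically for calcium over 180 s.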
Assay [11] in a line: Validation screen for small molecules that induce genotoxicity in human embryonic kidney (HEK293T) cells expressing luciferase-tagged ELG1 (AID 493106). Also: 0% is about no effect. The method, boiled down:
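Reporter-gene quantitative HTS in HEK293T cells carrying luciferase-tagged ELG1, whose level climbs under genotoxic stress. Compound exposure lasts 16 hr at 37 °C before luciferase detection.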

The target of assay [12] is ATPase family AAA domain-containing protein 5 (Homo sapiens) (UniProt Q96QE3). Briefly: Validation screen for small molecules that inhibit ELG1-dependent DNA repair in human embryonic kidney (HEK293T) cells expressing luciferase-tagged ELG1 (AID 493107).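 Also: cells co-treated with the DNA-damaging agent 5-fluorouridine alongside compound; series mostly up to about 46 µM; % is scaled to controls: 0 for no effect and ±100 for the full control effect; inhibitors lower the ELG1-luciferase luminescence signal; nearly all actives have a fitted effect of over 70% in size.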 The method, boiled down: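 Quantitative HTS in HEK293T cells carrying luciferase-tagged ELG1, stimulated with 5-fluorouridine alongside compound for 16 hr. Loss of luciferase signal marks inhibition of ELG1 response.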

The nature of assay [13]: Nrf2 qHTS screen for inhibitors: Validation (AID 493153; active = well fitted inhibition curve with a large enough effect in the main read-out, with a control signal flat, not every such curve was filed as active). The settings on record: viability change: measured here: cytotoxicity max response. The method, boiled down: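 Dose-response validation uses reporter A549 cells with firefly luciferase under an antioxidant response element. Compounds stay on cells 18-24 h at 37°C, and luminescence indicates Nrf2-driven transcription.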

Assay [14] in a line: qHTS for Inhibitors of Cell Surface uPA Generation: Validation Assay (AID 493164).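 Also: RAW 264.7 macrophage cells exposed to compound for 18 h; 0% is about no effect.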 The method, boiled down: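 RAW 264.7, 4000 cells/well, o/n plating; cpd 7-pt 1:5 dilution 2.45 nM–38.3 uM final; 18 h, 37 C/5% CO2; ATP-Lite, 5 s luminescence exposure.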
For assay [15], the target named is Galactokinase (Homo sapiens) (UniProt P51570). Put plainly: qHTS Validation Assay for Inhibitors of Human Galactokinase (GALK) (AID 493189). Also: 0% is about no effect. In outline:
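5 nM GALK / 100 uM galactose / 35 uM ATP, 20 mM HEPES pH8.0, 5 mM MgCl2, 60 mM NaCl, 1 mM DTT, 0.01% BSA (final). RT 1 h; Kinase-Glo Plus luminescence.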

The nature of assay [16]: Validation screen for small molecules that induce DNA re-replication in SW480 colon adenocarcinoma cells (AID 504364). Also: 0% is about no effect. The method, boiled down:
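Cells are treated 48 hr with test compound, stained 40 min with Hoechst at 37 C, and scanned for nuclear fluorescence; compounds inducing re-replication increase nuclei with elevated intensity.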

Assay [17] concerns the target Peptidyl-prolyl cis-trans isomerase NIMA-interacting 1 (Homo sapiens) (UniProt Q13526). Briefly: qHTS Validation Assay to Find Inhibitors of Pin1 (AID 504536; active = well fitted inhibition curve with a large enough effect in the polarisation, with a control signal flat, not every such curve was filed as active; the % refers to the polarisation;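 also: 0% = full Pin1 enzyme wells and -100% = no-enzyme wells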). In outline: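 Fluorescence polarization competition: compounds (titration) displace HiFluor-488-labeled Pin1-1b peptide from Pin1 (0.3 uM final) in pH 7.5 HEPES buffer with DTT, 10 min at room temperature; %Activity normalized to no-enzyme wells, curves fitted.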

Assay [18] concerns the target Phosphoglycerate kinase, glycosomal (Trypanosoma brucei brucei) (UniProt P07378). Put plainly: qHTS Validation Assay to Find Inhibitors of Phosphoglycerate Kinase (AID 504547).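 Also: control wells lack PGK and mark full inhibition.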 The method, boiled down:
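PGK activity was coupled to GAPDH (100nM final), which generates the unstable substrate 1,3-bisphosphoglycerate in-well. Reactions ran 60 minutes at room temperature in 100mM TEA pH 7.6, 5mM MgCl2, 0.01% Tween-20, then Kinase-Glo Plus luminescence was read.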

Assay [19] concerns the target phosphoglycerate mutase (Leishmania major) (UniProt Q4Q090). Briefly: qHTS Validation Assay to Find Inhibitors of Phosphoglycerate Mutase (AID 504548). Also: series mostly up to about 58 µM; % is scaled to controls: 0 for no effect and ±100 for the full control effect. The method, boiled down:
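Lm PGAM at 1.25 nM final with substrate in 100 mM TEA pH 7.6, 5 mM MgCl2, 0.01% Tween-20; 45 min at room temperature. Kinase-GloPlus added, 10 min, end-point luminescence read.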

For assay [20], the target named is Thyrotropin receptor (Homo sapiens) (UniProt P16473). Put plainly: qHTS Assay for Antagonists of the Thyroid Stimulating Hormone Receptor (AID 488980). Also: series mostly up to about 58 µM; 0% is about no effect. The method, boiled down: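 Readout is cAMP by HTRF competition between cellular cAMP and cAMP-d2 for a cryptate-labelled antibody. Antagonism was assessed in TSHR-transfected HEK293 cells stimulated with 4 nM TSH (EC80, final) in the presence of RO 20-1724.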

Chain of phosphoglycerate mutase (Leishmania major) (Q4Q090 1-553): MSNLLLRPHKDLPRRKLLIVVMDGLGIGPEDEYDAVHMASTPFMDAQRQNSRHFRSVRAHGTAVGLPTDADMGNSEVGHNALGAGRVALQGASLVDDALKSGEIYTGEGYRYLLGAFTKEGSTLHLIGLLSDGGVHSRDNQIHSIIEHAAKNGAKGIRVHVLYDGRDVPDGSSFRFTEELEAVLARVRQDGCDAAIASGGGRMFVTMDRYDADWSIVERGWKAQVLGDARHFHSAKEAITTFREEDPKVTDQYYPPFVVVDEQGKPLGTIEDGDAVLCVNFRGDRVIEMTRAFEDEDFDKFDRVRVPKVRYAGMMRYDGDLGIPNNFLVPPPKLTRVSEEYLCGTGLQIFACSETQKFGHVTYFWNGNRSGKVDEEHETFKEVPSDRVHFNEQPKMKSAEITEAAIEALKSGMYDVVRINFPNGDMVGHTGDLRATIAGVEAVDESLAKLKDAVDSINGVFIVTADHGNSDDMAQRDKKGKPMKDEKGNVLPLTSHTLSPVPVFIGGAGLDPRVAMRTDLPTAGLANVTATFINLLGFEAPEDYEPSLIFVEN
Chain of Phosphoglycerate kinase, glycosomal (Trypanosoma brucei brucei) (P07378 whole entry, looked up): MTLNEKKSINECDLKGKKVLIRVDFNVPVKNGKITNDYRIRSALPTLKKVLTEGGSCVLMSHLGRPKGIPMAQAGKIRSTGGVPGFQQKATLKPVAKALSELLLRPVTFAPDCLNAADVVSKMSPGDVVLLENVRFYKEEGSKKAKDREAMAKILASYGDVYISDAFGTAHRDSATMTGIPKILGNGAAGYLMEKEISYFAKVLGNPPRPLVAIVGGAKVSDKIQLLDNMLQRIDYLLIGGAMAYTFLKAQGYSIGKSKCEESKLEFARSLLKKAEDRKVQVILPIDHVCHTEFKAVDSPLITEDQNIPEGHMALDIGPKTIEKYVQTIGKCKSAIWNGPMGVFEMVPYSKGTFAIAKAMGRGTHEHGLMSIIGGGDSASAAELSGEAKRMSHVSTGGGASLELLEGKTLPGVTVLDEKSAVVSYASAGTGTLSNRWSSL
Chain of Flap endonuclease 1 (Homo sapiens) (P39748 whole entry, looked up): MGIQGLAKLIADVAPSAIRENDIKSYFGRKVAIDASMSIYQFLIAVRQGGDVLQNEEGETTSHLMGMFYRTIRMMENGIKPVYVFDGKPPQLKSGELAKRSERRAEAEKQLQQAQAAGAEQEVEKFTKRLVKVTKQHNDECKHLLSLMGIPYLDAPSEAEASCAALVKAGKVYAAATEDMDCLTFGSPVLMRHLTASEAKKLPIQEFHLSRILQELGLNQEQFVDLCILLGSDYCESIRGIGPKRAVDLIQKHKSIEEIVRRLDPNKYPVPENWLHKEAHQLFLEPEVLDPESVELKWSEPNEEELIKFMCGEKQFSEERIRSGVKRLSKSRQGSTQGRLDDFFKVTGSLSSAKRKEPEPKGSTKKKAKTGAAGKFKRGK
Chain of Thioredoxin reductase 1, cytoplasmic (Rattus norvegicus) (O89049 whole entry, looked up): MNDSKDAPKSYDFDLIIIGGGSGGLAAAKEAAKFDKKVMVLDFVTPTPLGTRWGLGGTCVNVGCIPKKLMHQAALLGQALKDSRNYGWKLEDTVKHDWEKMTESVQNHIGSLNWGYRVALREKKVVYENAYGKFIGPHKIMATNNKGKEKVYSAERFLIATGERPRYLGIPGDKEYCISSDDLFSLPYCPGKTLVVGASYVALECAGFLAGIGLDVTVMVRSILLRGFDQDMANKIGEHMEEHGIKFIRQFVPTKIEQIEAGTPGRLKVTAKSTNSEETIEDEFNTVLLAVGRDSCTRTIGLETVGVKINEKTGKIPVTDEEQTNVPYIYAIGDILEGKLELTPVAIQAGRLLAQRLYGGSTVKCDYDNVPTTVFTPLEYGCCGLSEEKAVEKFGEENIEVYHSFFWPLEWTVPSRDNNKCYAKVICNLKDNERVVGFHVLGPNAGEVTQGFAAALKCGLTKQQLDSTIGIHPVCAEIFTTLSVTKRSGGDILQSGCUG
Chain of Peptidyl-prolyl cis-trans isomerase NIMA-interacting 1 (Homo sapiens) (Q13526 whole entry, looked up): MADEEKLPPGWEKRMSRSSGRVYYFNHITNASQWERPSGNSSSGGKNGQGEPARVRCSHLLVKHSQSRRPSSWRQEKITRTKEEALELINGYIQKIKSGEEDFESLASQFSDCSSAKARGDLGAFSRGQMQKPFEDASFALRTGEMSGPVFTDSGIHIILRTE
Chain of M-phase phosphoprotein 8 (Homo sapiens) (Q99549 whole entry, looked up): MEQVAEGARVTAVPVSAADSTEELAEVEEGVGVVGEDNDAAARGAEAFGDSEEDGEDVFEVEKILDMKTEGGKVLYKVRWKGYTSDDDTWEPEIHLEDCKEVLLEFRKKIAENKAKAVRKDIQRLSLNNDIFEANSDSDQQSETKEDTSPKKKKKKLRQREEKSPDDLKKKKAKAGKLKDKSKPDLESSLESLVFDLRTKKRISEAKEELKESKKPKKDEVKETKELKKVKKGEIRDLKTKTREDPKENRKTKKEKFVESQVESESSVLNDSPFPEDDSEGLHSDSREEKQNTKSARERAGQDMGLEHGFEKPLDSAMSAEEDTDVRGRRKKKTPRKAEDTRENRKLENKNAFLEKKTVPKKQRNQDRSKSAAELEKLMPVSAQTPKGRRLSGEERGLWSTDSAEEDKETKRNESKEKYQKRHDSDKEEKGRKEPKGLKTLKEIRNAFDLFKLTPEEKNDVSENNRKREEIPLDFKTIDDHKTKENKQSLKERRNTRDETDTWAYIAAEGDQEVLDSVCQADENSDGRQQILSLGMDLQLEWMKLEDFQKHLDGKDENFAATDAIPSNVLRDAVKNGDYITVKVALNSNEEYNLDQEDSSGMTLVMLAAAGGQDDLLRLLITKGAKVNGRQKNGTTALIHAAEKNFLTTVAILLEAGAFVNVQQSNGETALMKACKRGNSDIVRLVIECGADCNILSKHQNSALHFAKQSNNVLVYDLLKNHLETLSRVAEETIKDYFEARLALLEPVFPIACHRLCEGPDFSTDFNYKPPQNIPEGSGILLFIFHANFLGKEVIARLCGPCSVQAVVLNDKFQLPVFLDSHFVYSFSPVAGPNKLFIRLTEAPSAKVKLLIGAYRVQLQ
Chain of D(1A) dopamine receptor (Homo sapiens) (P21728 whole entry, looked up): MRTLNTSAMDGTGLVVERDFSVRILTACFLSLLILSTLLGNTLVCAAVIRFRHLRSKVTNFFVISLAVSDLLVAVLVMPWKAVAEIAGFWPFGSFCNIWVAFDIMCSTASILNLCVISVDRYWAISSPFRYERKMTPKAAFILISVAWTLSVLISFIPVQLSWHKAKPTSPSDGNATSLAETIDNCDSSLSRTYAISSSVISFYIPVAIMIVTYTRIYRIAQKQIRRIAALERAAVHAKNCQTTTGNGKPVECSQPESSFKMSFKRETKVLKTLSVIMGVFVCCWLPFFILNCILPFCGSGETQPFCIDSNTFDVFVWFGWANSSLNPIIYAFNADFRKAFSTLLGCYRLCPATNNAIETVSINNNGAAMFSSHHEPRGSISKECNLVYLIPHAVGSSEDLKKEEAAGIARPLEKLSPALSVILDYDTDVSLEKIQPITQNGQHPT
Chain of Chromobox protein homolog 1 (Homo sapiens) (P83916 whole entry, looked up): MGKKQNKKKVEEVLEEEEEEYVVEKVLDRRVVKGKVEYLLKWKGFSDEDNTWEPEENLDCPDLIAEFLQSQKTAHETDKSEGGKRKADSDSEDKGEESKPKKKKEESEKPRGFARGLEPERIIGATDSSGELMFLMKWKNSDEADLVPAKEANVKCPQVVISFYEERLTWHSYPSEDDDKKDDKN

For the compound `NC(N)=Nc1nc(CSCC/C(N)=N/S(N)(=O)=O)cs1`, the call in assay [1], in assay [3], in assay [6], in [7], in assay [8] and in assay [9] was inactive. Also, the compound was called inactive in assay [12], in assay [13], in assay [14], in [15], in [16] and in assay [17]. Moreover, the compound was classed as inactive in [18] and in assay [19]. Further, the Potency result in assay [2], in assay [4], in assay [5], in assay [10] and in assay [11] was “inactive” throughout. In [13], the viability change was -0.651%.

As to `CC(=O)c1ccc(S(=O)(=O)NC(=O)NC2CCCCC2)cc1`, the call in assay [1], in [6], in assay [7], in [20], in [8] and in assay [9] was inactive. Moreover, the compound was classed as inactive in [12], in assay [13], in [14], in [15], in [16] and in assay [17]. Besides, the compound was classed as inactive in assay [18] and in assay [19]. Moreover, the Potency result in assay [2], in assay [4], in assay [5], in assay [10] and in assay [11] was “inactive” in each case. In assay [13], the viability change is 1.61%.

Consider `NCCS`, for which the call in [1], in assay [3], in [6], in assay [7], in [8] and in [9] was inactive. For the same compound, the call in assay [12], in assay [13], in [14], in assay [15], in [16] and in assay [17] was inactive. For the same compound, the compound was called inactive in assay [18] and in assay [19]. Also, the Potency entry in [4], in assay [10] and in assay [11] was “inactive” throughout. In assay [13], the viability change is -10.7%.

`CN(C)CCC(c1ccccc1)c1ccccn1` (centres undefined): the outcome in [1], in [6], in [7], in assay [20], in [8] and in [9] was inactive. The call in [12], in [13], in assay [14], in [15], in assay [16] and in assay [17] was inactive. Moreover, the compound was called inactive in assay [18] and in [19]. The Potency result in assay [2], in assay [4], in [5], in [10] and in assay [11] was “inactive” in each case. For the same compound, in [13], the viability change is 3.7%.

For `O=C(NCCN1CCOCC1)c1ccc(Cl)cc1`, the Potency entry in assay [2], in assay [4], in [10] and in assay [11] was “inactive” throughout. For the same compound, the result in assay [6], in assay [8], in assay [9], in assay [12], in [13] and in [14] was inactive. The outcome in [17], in [18] and in [19] was inactive. The viability change in assay [13] is -1.31%.

With `O=C1NC(=O)C(c2ccccc2)(c2ccccc2)N1`, the result in assay [1], in assay [3], in assay [6], in assay [7], in assay [20] and in assay [8] was inactive. For the same compound, the result in assay [9], in [12], in [13], in assay [14], in assay [15] and in assay [16] was inactive. Also, the compound was classed as inactive in assay [17], in assay [18] and in assay [19]. Further, the Potency entry in [2], in [4], in assay [5], in [10] and in assay [11] was “inactive” in each case. The viability change in assay [13] was -3.24%.

With `COc1ccccc1N1CCN(CCCNc2cc(=O)n(C)c(=O)n2C)CC1`, the result in [1], in assay [3], in assay [6], in assay [7], in assay [20] and in assay [8] was inactive. Further, the outcome in assay [9], in [12], in [13], in assay [14], in assay [15] and in assay [16] was inactive. In addition, the call in assay [17], in assay [18] and in [19] was inactive. For the same compound, the Potency entry in assay [2], in [4], in assay [5], in [10] and in assay [11] was “inactive” each time. In addition, the viability change in [13] is -8.38%.

For `CCN(CC)C(=O)c1ccc(O)c(OC)c1`, the compound was called inactive in assay [1], in assay [6], in assay [7], in assay [20], in assay [8] and in [9]. For the same compound, the result in assay [12], in assay [13], in assay [14], in assay [15], in assay [16] and in [17] was inactive. Moreover, the compound was classed as inactive in assay [18] and in [19]. For the same compound, the Potency result in assay [2], in [4], in assay [5], in assay [10] and in assay [11] was “inactive” each time. Besides, the viability change in [13] is 8.03%.
